Screening data deposited in PubChem by National Center for Advancing Translational Sciences (NCATS).
Most compounds without a hit are left out; they make up all but 3.5% or so of the library.
NS1 function inh: qHTS Assay for Inhibitors of Influenza NS1 Protein Function. Potency, µM (titrated, usually from 46.1 µM), for inactives: at the highest dose activity, positive = more growth. 0.4% of 270,000 active. AID 2326, 2010; calls by dose curve; further: actives are rising curves; nearly all actives have a fitted effect of over 50% in size
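Compounds were scored for reversing the slow growth caused by influenza A NS1 in S. cerevisiae, measured by optical density at 600 nm. Assay medium contained 2% galactose at pH 6.0; NS1-free yeast of the same strain were the positive control.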
Sm TGR block: qHTS Assay for the Inhibitors of Schistosoma Mansoni Peroxiredoxins | 3% of 360,000 active | Potency, µM (series often up to 114 µM), for inactives: at the top dose activity change, negative = inhibition, most hits filed as inhibitors | purified TGR, DTNB reduction, TNB absorbance 405 nm | Schistosoma mansoni thioredoxin glutathione reductase (TGR), Q962Y6 | AID 485364, 2010; further: on the % scale 0 is the no-effect control and ±100 the full control effect; nearly all actives have a fitted effect of over 60% in size
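First, TGR (20 nM dispensed) and NADPH were mixed with compound. Second, a 15 min room-temperature incubation followed. Third, further NADPH and then DTNB were added to start the reaction. Finally, TNB absorbance was monitored kinetically.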
FBPA Giardia inh: qHTS Assay for Inhibitors of Fructose-1,6-bisphosphate Aldolase from Giardia Lamblia; 0.71% of 290,000 active; Potency, µM (doses to about 59.6 µM), for the others: top-dose activity, negative = inhibition, hits mostly inhibitors; AID 2451, 2010; purified Giardia FBPA; A8B2U2; further: on the % scale 0 is the no-effect control and ±100 the full control effect; nearly all actives have a fitted effect of over 55% in size
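Giardia FBPA (40 nM reagent) was preincubated 10 min at RT with compound (up to 57.5 uM final), then substrate plus GAPDH/TPI/NAD/arsenate coupling system with diaphorase/resazurin was added; resorufin fluorescence (525/598 nm) was read after 20 min.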
Tb PYK inh: qHTS of Trypanosoma Brucei Inhibitors; Potency, µM (series often up to 76.8 µM), without a hit: at the top dose activity, negative = inhibition, actives largely listed as inhibitors; TbPYK enzyme, Kinase-Glo Plus ATP luminescence, 45 min; pyruvate kinase (Trypanosoma brucei), Q57TT1; 0.12% of 410,000 active; further: on the % scale 0 is the no-effect control and ±100 the full control effect; nearly all actives have a fitted effect of over 50% in size
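Luminescence from Kinase-Glo Plus, added after a 45-minute room-temperature reaction, served as the end-point read-out. The enzyme and substrate were preincubated with compound before ADP (130 uM final) initiated turnover. Concentration-effect curves came from normalized qHTS data.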
LmPK inhibitor: qHTS Assay for Inhibitors of Leishmania Mexicana Pyruvate Kinase (LmPK). Potency, µM (top dose mostly 57.5 µM), without a hit: at the highest dose activity change, negative = inhibition, most hits filed as inhibitors. purified LmPK, Kinase-Glo ATP luminescence, 1 h. 0.37% of 290,000 active; further: on the % scale 0 is the no-effect control and ±100 the full control effect
Target sequence (Q27686 whole entry, looked up): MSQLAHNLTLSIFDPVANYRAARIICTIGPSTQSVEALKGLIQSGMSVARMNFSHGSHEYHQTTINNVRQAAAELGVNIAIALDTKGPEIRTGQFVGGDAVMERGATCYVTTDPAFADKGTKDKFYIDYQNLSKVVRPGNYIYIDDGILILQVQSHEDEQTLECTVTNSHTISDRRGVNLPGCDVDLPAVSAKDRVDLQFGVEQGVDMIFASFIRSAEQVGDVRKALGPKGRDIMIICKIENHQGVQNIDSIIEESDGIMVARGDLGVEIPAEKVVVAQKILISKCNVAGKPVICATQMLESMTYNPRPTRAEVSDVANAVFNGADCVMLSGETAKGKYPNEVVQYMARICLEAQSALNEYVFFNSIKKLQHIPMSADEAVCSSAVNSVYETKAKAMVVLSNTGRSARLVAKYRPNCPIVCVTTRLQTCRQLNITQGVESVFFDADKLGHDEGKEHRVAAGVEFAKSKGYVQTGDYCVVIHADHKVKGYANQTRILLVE
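Purified LmPK (0.1 nM) with 0.5 mM PEP and 0.1 mM ADP in imidazole buffer pH 7.2 with MgCl2/KCl, 1 h at room temperature. ATP formed was read by luciferase luminescence and normalized to no-enzyme and uninhibited controls.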
RE007 growth inh: qHTS Assay for Inhibitors of the HIV-1 protein Vpr; S. pombe RE007 Vpr strain, BacTiter-Glo ATP luminescence, 24 h; Potency, µM (highest dose often 92.2 µM), for the others: at the highest dose activity change, negative = less growth, actives largely listed as inhibitors; 0.21% of 360,000 active; active means well fitted falling curve with a large enough effect; inconclusive means small, poorly fitted or top-dose-only effect; inactive means no such curve, though single readings can be large or run the other way; further: on the % scale 0 is the no-effect control and ±100 the full control effect; nearly all actives have a fitted effect of over 50% in size
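Fission yeast strain RE007, carrying one chromosomally integrated HIV-1 vpr copy, was seeded at OD 0.01 in PMG+AL medium with 23 nL pinned compound. After 24 h at 30 °C and 99% humidity, viability was read by BacTiter-Glo luminescence.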
Active calls of the source: *; ? = inconclusive; nt = not tested or not shown; [ ] = dose if it differs, or a comment. Unless noted, the call rests on the fitted dose curve; in most records, active means well fitted curve in the direction sought with a large enough effect; inconclusive means small, poorly fitted or top-dose-only effect, or another doubt; inactive means no such curve, though single readings can be large; an effect the other way counts as inactive or inconclusive. Potency means the concentration at half of the fitted maximal effect.

SMILES | NS1 function inh | Sm TGR block | FBPA Giardia inh | Tb PYK inh | LmPK inhibitor | RE007 growth inh
O=C(Nc1nc2ccccc2[nH]1)c1ccc(Cl)cc1 | -31% | 8% | 13% | -15% | -16% | ?
CCCCn1c(-c2csc(C(C)C)c2)n[nH]c1=S | -43% | 2% | 17% | ? | ? | -1%
C[C@@H](O)C(N)C(=O)O (stereo not given in full) | nt | nt | 0% | nt | nt | nt
Cc1ccc(N=c2c([N+](=O)[O-])nn(-c3ccc4c(c3)OCCO4)n2O)c(Cl)c1 | nt | 4.5µM* | -8% | nt | -9% | nt
O=C1N=C(N2CCOCC2)S/C1=C/c1ccc(-c2ccc(F)cc2)o1 | 1% | -27% | -4% | -4% | 5% | 7%
CCN1C(=O)c2ccccc2C1Nc1cccc(OCCN2CCCCC2)c1 (stereo not given) | nt | nt | nt | 0% | nt | nt
CCOc1ccc(C(=O)Nc2ccccc2C(=O)OCc2cc(=O)n3nc(C4CC4)sc3n2)cc1 | nt | -5% | nt | 3% | nt | nt
COC(=O)Cc1ccc2sc(-c3ccccc3)nc2c1 | -10% | 8% | -6% | ? | 14µM* | ?
COc1ccc(OC)c(CNc2ncnc3onc(-c4ccc(Cl)cc4)c23)c1 | nt | 5% | nt | -5% | nt | nt
Cc1cc(C)n(C2CC(=O)N(c3cccc(Cl)c3)C2=O)n1 (stereo not given) | nt | 25µM* | -1% | 0% | -1% | 0%
CC(C)Cn1c(-c2ccc(Br)o2)n[nH]c1=S | -24% | 2% | 8% | 4µM* | ? | -2%
O=C(NCC12CC3CC(CC(C3)C1)C2)c1cc2nc(-c3ccc(F)cc3)cc(C(F)(F)F)n2n1 | nt | -3% | nt | -10% | nt | nt
COc1ccc(C2CC(=O)NC(NC(=O)c3ccc(Br)cc3)=N2)c(OC)c1OC (stereo not given) | nt | -2% | nt | 1% | nt | nt
CCn1ccc2cc(S(=O)(=O)N3CCC(C(=O)NCCOC)CC3)ccc21 | nt | ? | nt | -2% | nt | nt
COc1ccc(CCNC(=O)Cn2ncc3c(C)n(Cc4ccccc4F)c(C)c3c2=O)cc1OC | nt | -6% | nt | -1% | nt | nt
N#Cc1ccc(N2C(=O)[C@@H]3C(C(=O)c4ccc5ccccc5n4)=NN[C@@H]3C2=O)cc1 | 2% | 50µM* | -12% | -6% | -1% | -22%
CCSc1cc(C2C(C#N)=C(N)OC(C)=C2C(=O)OC)c(C)o1 (stereo not given) | -4% | 25µM* | ? | -7% | 9% | ?
O=c1c2ccccc2sn1-c1ccc(F)cc1 | nt | -15% | nt | 8.9µM* | nt | 5.6µM*
Cc1ccc(-c2nnn3c2nc(NCC(C)c2ccccc2)c2ccccc23)cc1 (stereo not given) | nt | -17% | nt | 1% | nt | nt
COC(=O)C1=C(c2ccc(C(C)=O)cc2)C[C@@H]2CC[C@H]1N2C(=O)NCC1CC1 | nt | 22µM* | nt | 0% | nt | 14%
CCOc1ccc(C(C)=O)cc1COC(=O)C1=COCCO1 | -2% | 28µM* | 19% | 0% | 2% | -3%
C=C(C)c1cccc(C(C)(C)NC(=O)N2CCN(CC(N)=O)CC2)c1 | -16% | 45µM* | -1% | -7% | -12% | 18%
Cc1ccc(C)c(-c2ccc(=O)n(C(C)C(=O)Nc3ccccc3C(F)(F)F)n2)c1 (stereo not given) | nt | -1% | nt | -4% | nt | nt
Cc1cccc(N2C(=O)C=CC2=O)c1 | nt | nt | nt | ? | nt | 8.9µM*
Cc1ccc(-c2ccc(CCC(=O)O)n2NC(=O)c2ccc([N+](=O)[O-])cc2)cc1 | -3% | ? | -1% | 13% | 1% | 0%
SMILES | NS1 function inh | Sm TGR block | FBPA Giardia inh | Tb PYK inh | LmPK inhibitor | RE007 growth inh
COc1ccc(Br)c(C(=O)Nc2cc3c(cc2N2CCCCC2)n(C)c(=O)c(=O)n3C)c1 | nt | -7% | nt | -5% | nt | nt
COc1cccc(NC(=O)c2oc3ccccc3c2NC(=O)C2CCCCC2)c1 | nt | -9% | nt | -1% | nt | nt
COc1ccccc1CNS(=O)(=O)c1ccc(F)c(C(=O)Nc2cc(Cl)ccc2OC)c1 | nt | 2% | nt | 4% | nt | nt
Cc1nc2c(sc3nc4c(cc32)COC(C)(C)C4)c(=O)n1CC(=O)NCc1ccco1 | -16% | 40µM* | -1% | 0% | -5% | 12%
O=C(Nc1ccc(N2CCC(N3CCCCC3)CC2)c(C(=O)O)c1)c1ccccc1 | nt | 2% | nt | -4% | nt | nt
O=C(NCc1ccco1)c1ccc2c(c1)N(Cc1ccccc1F)C(=O)c1ccccc1S2(=O)=O | nt | -15% | nt | -4% | nt | nt
CC(C)CN(CC(C)C)c1ccc(C=C2C(=O)NC(=S)NC2=O)cc1[N+](=O)[O-] | 16% | 1.1µM* | ? | -26% | 15% | -7%
Cc1[nH]c2ccccc2c1C(c1ccncc1)N1CCN(c2ccc(F)cc2)CC1 (stereo not given) | 7% | 8.9µM* | -1% | 5% | 6% | -5%
Cc1ccsc1/C=C/c1ccc2cccc(O)c2n1 | -180% | 0% | -12% | 6% | ? | ?
Cc1nc(S(=O)(=O)c2ccc(Cl)cc2)c(N(C)C)o1 | 20% | 10µM* | -4% | -4% | 7% | 1%
CCOC(=O)[C@H]1[C@H]2COc3ccc(Br)cc3[C@@H]2N2C(=O)CN(Cc3ccco3)C(=O)[C@@]12C | nt | 32µM* | nt | -15% | nt | -3%
O=C(Nc1c(Cl)cccc1Cl)c1cc(-c2cccc(O)c2)on1 | nt | 17% | nt | -3% | nt | nt
COc1ccc(NC(=O)CCCOc2cc(=O)n(C)c3ccccc23)c(OC)c1 | nt | 15% | nt | -5% | nt | nt
Cc1ccc(-c2c(C#N)c(N)nc3c2CCCC3)o1 | nt | 25µM* | 12% | -3% | -22% | 2%
Cn1c(NC(=O)C[n+]2cc(-c3ccc(Cl)c(Cl)c3)n3c2CCC3)cc(=O)n(C)c1=O | 19% | -4% | 2% | -1% | -1% | 32µM*
Cc1ccccc1OCC(=O)Nc1ccc2oc(-c3ccc(F)cc3)nc2c1 | nt | -8% | nt | 2% | nt | nt
CC(C)Oc1ccc(CNC(=O)c2cnc3sc(N4CCCCC4)nn3c2=O)cc1 | nt | 10% | nt | 0% | nt | nt
COc1ccc(CCNC(=S)Nc2ccc(OC)cc2)cc1 | -18% | -19% | 3% | -12% | 2% | -9%
O=[N+]([O-])c1nn(-c2ccc3c(c2)OCCO3)n(O)c1=Nc1ccc(Cl)cc1 | -9% | 35µM* | -8% | -2% | -3% | -9%
O=C(/C=C/c1ccco1)OCC(=O)c1ccc(OC(F)F)cc1 | nt | 22µM* | nt | -11% | nt | -11%
Cc1cc(Nc2ccc(C)c(Cl)c2)n2nc(Cc3ccccc3)nc2n1 | nt | 2% | nt | 2% | nt | nt
CCOC(=O)c1cc(S(=O)(=O)N2CCN(c3ccc(C)cc3C)CC2)[nH]n1 | nt | 1% | nt | -2% | nt | nt
Cc1ccc(C)c(S(=O)(=O)c2nnn3c2nc(NC2CCCC2)c2sccc23)c1 | nt | 11% | nt | -1% | nt | nt
Cc1ccc2c(C(=O)CCl)c(C)[nH]c2c1 | -53% | 1.4µM* | -9% | -10% | -1% | 1%
CCn1c(CNC(=O)c2ccc(OC)cc2)nnc1SCC(=O)Nc1ccc(C)cc1 | nt | 4% | nt | 7% | nt | nt
Cc1cc(C)cc(N=c2c([N+](=O)[O-])nn(-c3ccc4c(c3)OCCO4)n2O)c1 | nt | 3% | -19% | 1% | 0% | 3%
